{"source": "PubChem BioAssay (NCATS)", "key": {"[1]": {"target": "Aldehyde dehydrogenase, mitochondrial (Homo sapiens) (UniProt P05091)", "experiment": "qHTS for Inhibitors of the Aldehyde Dehydrogenase Family (ALDH2) Primary screen (AID 2061308); also: nearly all actives have a fitted effect of over 55% in size"}, "[2]": {"target": "Retinaldehyde dehydrogenase 3 (Homo sapiens) (UniProt P47895)", "experiment": "qHTS for Inhibitors of the Aldehyde Dehydrogenase Family (ALDH1A3) Primary screen (AID 2061315)"}}, "note": "Records with an inconclusive call do not appear. A call without a number means that no potency is given here. Calls of active or inactive are those of the source. Calls follow the shape of the dose curve; as a rule, active = well fitted curve in the direction sought with a large enough effect; inconclusive = small, poorly fitted or top-dose-only effect, or another doubt; inactive = no such curve, though single readings can be large; an effect the other way counts as inactive or inconclusive."}
{"smiles": "Cn1c(NC2=NC3(CCCC3)C3=C(CCCC3=O)N2)nc2ccccc21", "values": [{"measurement": "Potency", "setting": "[1]", "result": "inactive"}, {"measurement": "Potency", "setting": "[2]", "result": "inactive"}]}
{"smiles": "O=C1CCc2cc(S(=O)(=O)Nc3ccncc3)ccc2N1", "values": [{"measurement": "Potency", "setting": "[1]", "result": "inactive"}, {"measurement": "Potency", "setting": "[2]", "result": "inactive"}]}
{"smiles": "Cc1ccc(S(=O)(=O)n2cc(C(=O)Nc3nc(-c4ccccc4)cs3)c3ccccc32)cc1", "values": [{"measurement": "Potency", "setting": "[1]", "result": "inactive"}, {"measurement": "Potency", "setting": "[2]", "result": "inactive"}]}
{"smiles": "COc1ccc(-c2ccc3ncnc(NCc4cccs4)c3c2)cc1", "values": [{"measurement": "Potency", "setting": "[1]", "result": "inactive"}, {"measurement": "Potency", "setting": "[2]", "result": "inactive"}]}
{"smiles": "COc1ccc(C2=Nn3c(nnc3-c3ccccc3C(F)(F)F)SC2)cc1OC", "values": [{"measurement": "Potency", "setting": "[1]", "result": "inactive"}, {"measurement": "Potency", "setting": "[2]", "result": "inactive"}]}
{"smiles": "CCN(CC)C(=O)c1cc(S(=O)(=O)Cc2ccccc2)c(N2CCC(c3ccccc3)CC2)cc1N(CC)CCN(C)C", "values": [{"measurement": "Potency", "setting": "[1]", "result": "inactive"}, {"measurement": "Potency", "setting": "[2]", "result": "inactive"}]}
{"smiles": "NC(=O)c1c(-c2ccccc2)no[n+]1[O-]", "values": [{"measurement": "Potency", "setting": "[1]", "result": "inactive"}, {"measurement": "Potency", "setting": "[2]", "result": "inactive"}]}
{"smiles": "Cc1ccc(C(=O)NC2CCN(C#N)CC2)cc1", "values": [{"measurement": "Potency", "setting": "[1]", "result": "inactive"}, {"measurement": "Potency", "setting": "[2]", "result": "inactive"}]}
{"smiles": "COCCN(CCOC)c1nc(C)nc2c1nc(-c1ccccc1)n2CCCN(C)C", "values": [{"measurement": "Potency", "setting": "[1]", "result": "inactive"}, {"measurement": "Potency", "setting": "[2]", "result": "inactive"}]}
{"smiles": "N=c1c2c(ncn1-c1ccccc1)Oc1ccc3ccccc3c1C2c1ccc2c(c1)OCO2", "note": "(stereo not given)", "values": [{"measurement": "Potency", "setting": "[1]", "result": "inactive"}, {"measurement": "Potency", "setting": "[2]", "result": "inactive"}]}
{"smiles": "Cc1cccc([S+](=O)([O-])NC2CCN(C#N)CC2)c1", "values": [{"measurement": "Potency", "setting": "[1]", "result": "inactive"}, {"measurement": "Potency", "setting": "[2]", "result": "inactive"}]}
{"smiles": "COc1nccc(-c2nc(Nc3ccc(F)c(F)c3)c3ccccc3n2)c1Cl", "values": [{"measurement": "Potency", "setting": "[1]", "result": "inactive"}, {"measurement": "Potency", "setting": "[2]", "result": "inactive"}]}
{"smiles": "CCOc1ccc(CCNC(=O)c2cc3sccc3n2CCc2ccccc2)cc1OCC", "values": [{"measurement": "Potency", "setting": "[1]", "result": "inactive"}, {"measurement": "Potency", "setting": "[2]", "result": "inactive"}]}
{"smiles": "CC(C)(C)OC(=O)Cc1nnc(CNC(=O)c2ccccc2)s1", "values": [{"measurement": "Potency", "setting": "[1]", "result": "inactive"}, {"measurement": "Potency", "setting": "[2]", "result": "inactive"}]}
{"smiles": "CC(=O)N1CCN(C(=O)COC(=O)c2ccc([S+](C)(=O)[O-])c([N+](=O)[O-])c2)CC1", "values": [{"measurement": "Potency", "setting": "[1]", "result": "inactive"}, {"measurement": "Potency", "setting": "[2]", "result": "inactive"}]}
{"smiles": "C=CCNc1oc(-c2cccc(Br)c2)nc1C#N", "values": [{"measurement": "Potency", "setting": "[1]", "result": "inactive"}, {"measurement": "Potency", "setting": "[2]", "result": "inactive"}]}
{"smiles": "Cc1cc(C)nc(NC(=S)N2CCN(c3ncccc3C#N)CC2)c1", "values": [{"measurement": "Potency", "setting": "[1]", "result": "inactive"}, {"measurement": "Potency", "setting": "[2]", "result": "inactive"}]}
{"smiles": "Cc1ccc(-c2ccc(=O)n(CCN)n2)cc1", "values": [{"measurement": "Potency", "setting": "[1]", "result": "inactive"}, {"measurement": "Potency", "setting": "[2]", "result": "inactive"}]}
{"smiles": "O=C(O)c1ccc2c(c1)C(=O)N([C@]1(C(=O)O)CC1c1ccccc1)C2=O", "note": "(stereo not given in full)", "values": [{"measurement": "Potency", "setting": "[1]", "result": "inactive"}, {"measurement": "Potency", "setting": "[2]", "result": "inactive"}]}
{"smiles": "Cc1cc2c(s1)c1cnn(Cc3c(F)c(F)c(C(F)(F)F)c(F)c3F)c(=O)c1n2C", "values": [{"measurement": "Potency", "setting": "[1]", "result": "inactive"}, {"measurement": "Potency", "setting": "[2]", "result": "inactive"}]}
{"smiles": "O=C(Nc1sc2c(c1-c1nc3ccccc3s1)CCNC2)C(F)F", "values": [{"measurement": "Potency", "setting": "[1]", "result": "inactive"}, {"measurement": "Potency", "setting": "[2]", "result": "inactive"}]}
{"smiles": "Cc1ccc(OCCn2c(CCNC(=O)/C=C/c3ccccc3)nc3ccccc32)cc1", "values": [{"measurement": "Potency", "setting": "[1]", "result": "inactive"}, {"measurement": "Potency", "setting": "[2]", "result": "inactive"}]}
{"smiles": "Cn1nnnc1Sc1ncnc2scc(-c3ccc[nH]3)c12", "values": [{"measurement": "Potency", "setting": "[1]", "result": "inactive"}, {"measurement": "Potency", "setting": "[2]", "result": "inactive"}]}
{"smiles": "COc1ccc(C(=O)Nc2nc(-c3ccccc3)cs2)cc1NS(=O)(=O)c1ccc(C)cc1", "values": [{"measurement": "Potency", "setting": "[1]", "result": "inactive"}, {"measurement": "Potency", "setting": "[2]", "result": "inactive"}]}
{"smiles": "Cc1ccccc1N(C)C1=N[S+](=O)([O-])c2ccccc21", "values": [{"measurement": "Potency", "setting": "[1]", "result": "inactive"}, {"measurement": "Potency", "setting": "[2]", "result": "inactive"}]}
{"smiles": "CCOC(=O)CCC(=O)Nc1ncnc2c1C(c1ccccc1)c1c(ccc3ccccc13)O2", "note": "(stereo not given)", "values": [{"measurement": "Potency", "setting": "[1]", "result": "inactive"}, {"measurement": "Potency", "setting": "[2]", "result": "inactive"}]}
{"smiles": "COc1ccc(OC)c(C2=Nn3c(nnc3-c3cccc(OC)c3OC)SC2)c1", "values": [{"measurement": "Potency", "setting": "[1]", "result": "inactive"}, {"measurement": "Potency", "setting": "[2]", "result": "inactive"}]}
{"smiles": "CC(=O)O[C@@H]1c2c3c(cc(O)c2C(=O)O[C@@H]1C)O[C@@]1(C)[C@@H](O)C[C@H]2C(C)(C)C(=O)C=C[C@]2(C)[C@@H]1C3", "values": [{"measurement": "Potency", "setting": "[1]", "result": "inactive"}, {"measurement": "Potency", "setting": "[2]", "result": "inactive"}]}
{"smiles": "Cc1cccc(C)c1OCc1cccc(C2Nc3ccccc3C(=O)N2Cc2ccco2)c1", "note": "(stereo not given)", "values": [{"measurement": "Potency", "setting": "[1]", "result": "inactive"}, {"measurement": "Potency", "setting": "[2]", "result": "inactive"}]}
{"smiles": "CCOc1ccc(C(=O)Nc2ccc(-c3nc4ccccc4[nH]3)cc2)cc1[N+](=O)[O-]", "values": [{"measurement": "Potency", "setting": "[1]", "result": "inactive"}, {"measurement": "Potency", "setting": "[2]", "result": "inactive"}]}
{"smiles": "NC(=O)C1CCN(c2ncc(-c3cccc(F)c3)s2)CC1", "values": [{"measurement": "Potency", "setting": "[1]", "result": "inactive"}, {"measurement": "Potency", "setting": "[2]", "result": "inactive"}]}
{"smiles": "Cc1ccc(OCCn2c(CCNC(=O)C3CCC3)nc3ccccc32)cc1", "values": [{"measurement": "Potency", "setting": "[1]", "result": "inactive"}, {"measurement": "Potency", "setting": "[2]", "result": "inactive"}]}
{"smiles": "CCOc1ccc(CCNC(=O)c2cc3sccc3[nH]2)cc1OCC", "values": [{"measurement": "Potency", "setting": "[1]", "result": "inactive"}, {"measurement": "Potency", "setting": "[2]", "result": "inactive"}]}
{"smiles": "CCn1c(-c2nonc2N)nc2c(C#CC(C)(C)O)ncc(OCC3CCCNC3)c21", "note": "(stereo not given)", "values": [{"measurement": "Potency", "setting": "[1]", "result": "inactive"}, {"measurement": "Potency", "setting": "[2]", "result": "inactive"}]}
{"smiles": "CCOc1ccc(COc2ccc(-c3nc4ccccc4[nH]3)cc2)cc1", "values": [{"measurement": "Potency", "setting": "[1]", "result": "inactive"}, {"measurement": "Potency", "setting": "[2]", "result": "inactive"}]}
{"smiles": "Cc1cn2c(n1)Cc1ccc(Cl)cc1C(c1ccc(N)cc1)=N2", "values": [{"measurement": "Potency", "setting": "[1]", "result": "inactive"}, {"measurement": "Potency", "setting": "[2]", "result": "inactive"}]}
{"smiles": "Cc1ccc(NS(=O)(=O)c2ccc3c(c2)CC(=O)N3C)cc1C", "values": [{"measurement": "Potency", "setting": "[1]", "result": "inactive"}, {"measurement": "Potency", "setting": "[2]", "result": "inactive"}]}
{"smiles": "Cc1ccc(OCCn2c(CCNC(=O)/C=C/c3ccccc3Cl)nc3ccccc32)cc1", "values": [{"measurement": "Potency", "setting": "[1]", "result": "inactive"}, {"measurement": "Potency", "setting": "[2]", "result": "inactive"}]}
{"smiles": "Cc1cc(CNc2ncnc3ccc(-c4ccc5c(c4)OCO5)cc23)c(C)o1", "values": [{"measurement": "Potency", "setting": "[1]", "result": "inactive"}, {"measurement": "Potency", "setting": "[2]", "result": "inactive"}]}
{"smiles": "OC1C=C2C3CN(Cc4cc5c(cc43)OCO5)C2CC1O", "note": "(stereo not given)", "values": [{"measurement": "Potency", "setting": "[1]", "result": "inactive"}, {"measurement": "Potency", "setting": "[2]", "result": "inactive"}]}
